From the supplement of paper PMC8728848
About 410 targets per protein were measured; listed, in parts, are those with the strongest signals and a random draw of the rest.

Columns and labels:
Test in all cases: glycan array binding signal (z-score within array); higher = stronger binding
Settings in all cases: glycan notation: IUPAC condensed, linker removed; mutation: R82H, R255H
[1] = molecular target: Gal(b1-4)GlcNAc(b1-3)Gal(b1-4)GlcNAc(b1-3)[Gal(b1-4)GlcNAc(b1-3)Gal(b1-4)GlcNAc(b1-6)]GalNAc
In short: (§1)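 Arrays were curated from the Consortium for Functional Glycomics database, 3228 in total, and kept only where the protein sequence was available. Binding is expressed as a within-array Z-score. This score was averaged across arrays of the same protein sequence at different concentrations or buffers and across linkers, and negative values can be read as non-binding.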

Gal4S(b1-4)GlcNAc = molecular target: Gal4S(b1-4)GlcNAc
In short: as §1

Gal6S(b1-3)GlcNAc6S = molecular target: Gal6S(b1-3)GlcNAc6S
In short: as §1

[2] = molecular target: GalNAc(a1-3)GalNAc(b1-3)Gal(a1-4)Gal(b1-4)Glc
In short: as §1

GalNAc(b1-3)GalNAc = molecular target: GalNAc(b1-3)GalNAc
In short: as §1

GalNAc(b1-4)GlcNAc = molecular target: GalNAc(b1-4)GlcNAc
In short: as §1

[3] = molecular target: GalNAc(b1-4)GlcNAc(b1-3)GalNAc(b1-4)GlcNAc
In short: as §1

[4] = molecular target: GlcA3S(b1-3)Gal(b1-4)GlcNAc(b1-3)Gal(b1-4)Glc
In short: as §1

[5] = molecular target: GlcNAc(b1-2)Man(a1-3)[GlcNAc(b1-4)][GlcNAc(b1-2)Man(a1-6)]Man(b1-4)GlcNAc(b1-4)[Fuc(a1-6)]GlcNAc
In short: as §1

[6] = molecular target: GlcNAc(b1-3)Gal(b1-4)GlcNAc(b1-3)Gal(b1-4)GlcNAc(b1-2)[GlcNAc(b1-3)Gal(b1-4)GlcNAc(b1-3)Gal(b1-4)GlcNAc(b1-6)]Man(a1-6)[GlcNAc(b1-3)Gal(b1-4)GlcNAc(b1-3)Gal(b1-4)GlcNAc(b1-2)Man(a1-3)]Man(b1-4)GlcNAc(b1-4)[Fuc(a1-6)]GlcNAc
In short: as §1

[7] = molecular target: GlcNAc(b1-3)Gal(b1-4)GlcNAc(b1-3)Gal(b1-4)GlcNAc(b1-3)Gal(b1-4)GlcNAc(b1-2)Man(a1-3)[GlcNAc(b1-3)Gal(b1-4)GlcNAc(b1-3)Gal(b1-4)GlcNAc(b1-3)Gal(b1-4)GlcNAc(b1-2)Man(a1-6)]Man(b1-4)GlcNAc(b1-4)GlcNAc
In short: as §1

[8] = molecular target: GlcNAc(b1-3)Gal(b1-4)GlcNAc(b1-3)Gal(b1-4)GlcNAc(b1-3)Gal(b1-4)GlcNAc(b1-2)[GlcNAc(b1-3)Gal(b1-4)GlcNAc(b1-3)Gal(b1-4)GlcNAc(b1-3)Gal(b1-4)GlcNAc(b1-6)]Man(a1-6)[GlcNAc(b1-3)Gal(b1-4)GlcNAc(b1-3)Gal(b1-4)GlcNAc(b1-3)Gal(b1-4)GlcNAc(b1-2)Man(a1-3)]Man(b1-4)GlcNAc(b1-4)[Fuc(a1-6)]GlcNAc
In short: as §1

[9] = molecular target: GlcNAc(b1-3)Gal(b1-4)GlcNAc(b1-3)Gal(b1-4)GlcNAc(b1-3)Gal(b1-4)GlcNAc(b1-3)Gal(b1-4)GlcNAc(b1-2)Man(a1-3)[GlcNAc(b1-3)Gal(b1-4)GlcNAc(b1-3)Gal(b1-4)GlcNAc(b1-3)Gal(b1-4)GlcNAc(b1-3)Gal(b1-4)GlcNAc(b1-2)Man(a1-6)]Man(b1-4)GlcNAc(b1-4)GlcNAc
In short: as §1

[10] = molecular target: GlcNAc(b1-3)Gal(b1-4)GlcNAc(b1-3)Gal(b1-4)GlcNAc(b1-3)Gal(b1-4)GlcNAc(b1-3)Gal(b1-4)GlcNAc(b1-2)Man(a1-3)[GlcNAc(b1-3)Gal(b1-4)GlcNAc(b1-3)Gal(b1-4)GlcNAc(b1-3)Gal(b1-4)GlcNAc(b1-3)Gal(b1-4)GlcNAc(b1-2)Man(a1-6)]Man(b1-4)GlcNAc(b1-4)[Fuc(a1-6)]GlcNAc
In short: as §1

[11] = molecular target: GlcNAc(b1-3)Gal(b1-4)GlcNAc(b1-3)Gal(b1-4)GlcNAc(b1-3)Gal(b1-4)GlcNAc(b1-3)Gal(b1-4)GlcNAc(b1-2)[GlcNAc(b1-3)Gal(b1-4)GlcNAc(b1-3)Gal(b1-4)GlcNAc(b1-3)Gal(b1-4)GlcNAc(b1-3)Gal(b1-4)GlcNAc(b1-6)]Man(a1-6)[GlcNAc(b1-3)Gal(b1-4)GlcNAc(b1-3)Gal(b1-4)GlcNAc(b1-3)Gal(b1-4)GlcNAc(b1-3)Gal(b1-4)GlcNAc(b1-2)Man(a1-3)]Man(b1-4)GlcNAc(b1-4)[Fuc(a1-6)]GlcNAc
In short: as §1

[12] = molecular target: GlcNAc(b1-3)Gal(b1-4)GlcNAc(b1-6)[Gal(b1-3)]GalNAc
In short: as §1

[13] = molecular target: GlcNAc(b1-4)GlcNAc(b1-4)GlcNAc
In short: as §1

[14] = molecular target: Man(a1-2)Man(a1-6)[Man(a1-3)]Man(a1-6)[Man(a1-2)Man(a1-2)Man(a1-3)]Man
In short: as §1

Man(a1-3)[Man(a1-6)]Man = molecular target: Man(a1-3)[Man(a1-6)]Man
In short: as §1

[15] = molecular target: Man(a1-3)[Man(a1-6)]Man(a1-6)[Man(a1-2)Man(a1-3)]Man(b1-4)GlcNAc(b1-4)GlcNAc
In short: as §1

Neu5Ac(a2-3)Gal = molecular target: Neu5Ac(a2-3)Gal
In short: as §1

[16] = molecular target: Neu5Ac(a2-3)Gal(b1-3)GlcNAc
In short: as §1

[17] = molecular target: Neu5Ac(a2-3)Gal(b1-3)GlcNAc(b1-2)Man(a1-3)[Neu5Ac(a2-3)Gal(b1-3)GlcNAc(b1-2)Man(a1-6)]Man(b1-4)GlcNAc(b1-4)GlcNAc
In short: as §1

[18] = molecular target: Neu5Ac(a2-3)Gal(b1-4)GlcNAc(b1-3)Gal(b1-4)GlcNAc(b1-3)Gal(b1-4)GlcNAc
In short: as §1

[19] = molecular target: Neu5Ac(a2-3)Gal(b1-4)GlcNAc(b1-3)Gal(b1-4)GlcNAc(b1-3)[Neu5Ac(a2-3)Gal(b1-4)GlcNAc(b1-3)Gal(b1-4)GlcNAc(b1-6)]GalNAc
In short: as §1

[20] = molecular target: Neu5Ac(a2-6)Gal(b1-4)GlcNAc(b1-3)GalNAc
In short: as §1

[21] = molecular target: Neu5Ac(a2-6)Gal(b1-4)GlcNAc6S
In short: as §1

[22] = molecular target: Neu5Ac(a2-8)Neu5Ac(a2-3)[GalNAc(b1-4)]Gal(b1-4)Glc
In short: as §1

B1: Gal 8 (Mus musculus), Q9JL15 (protein)
chain: MGGSHHHHHHGMASMLSLNNLQNIIYNPIIPYVGTITEQLKPGSLIVIRGHVPKDSERFQVDFQLGNSLKPRADVAFHFNPHFKRSSCIVCNTLTQEKWGWEEITYDMPFRKEKSFEIVFMVLKNKFQVAVNGRHVLLYAHRISPEQIDTVGIYGKVNIHSIGFRFSSASALPHTLGDLQSMETSALGLTQINRENIQKPGKLQLSLPFEARLNASMGPGRTVVIKGEVNTNARSFNVDLVAGKTRDIALHLNPHLNVKAFVRNSFLQDAWGEEERNITCFPFSSGMYFEMIIYCDVREFKVAINGVHSLEYKHRFKDLSSIDTLSVDGDIRLLDVRSW
In the case of B1, the “glycan array binding signal (z-score)” value [1] is reported as 0.053, the “glycan array binding signal (z-score)” value (Gal4S(b1-4)GlcNAc) is reported as -0.22 and the “glycan array binding signal (z-score)” value (Gal6S(b1-3)GlcNAc6S) is reported as -0.186. The “glycan array binding signal (z-score)” value [2] was -0.214, the “glycan array binding signal (z-score)” value (GalNAc(b1-3)GalNAc) was -0.259 and the “glycan array binding signal (z-score)” value (GalNAc(b1-4)GlcNAc) was -0.245. For the same binder, the “glycan array binding signal (z-score)” value [3] was -0.271, the “glycan array binding signal (z-score)” value [4] was -0.198 and the “glycan array binding signal (z-score)” value [5] was -0.278. For the same binder, the “glycan array binding signal (z-score)” value [6] was 5.44, the “glycan array binding signal (z-score)” value [7] was 4.25 and the “glycan array binding signal (z-score)” value [8] was 4.84. The “glycan array binding signal (z-score)” value [9] was 7.01, the “glycan array binding signal (z-score)” value [10] was 6.24 and the “glycan array binding signal (z-score)” value [11] was 6.71. The “glycan array binding signal (z-score)” value [12] was -0.251, the “glycan array binding signal (z-score)” value [13] was -0.255 and the “glycan array binding signal (z-score)” value [14] was -0.276. For the same binder, the “glycan array binding signal (z-score)” value (Man(a1-3)[Man(a1-6)]Man) was -0.24, the “glycan array binding signal (z-score)” value [15] was -0.246 and the “glycan array binding signal (z-score)” value (Neu5Ac(a2-3)Gal) was -0.259. For the same binder, the “glycan array binding signal (z-score)” value [16] was -0.217, the “glycan array binding signal (z-score)” value [17] was 0.022 and the “glycan array binding signal (z-score)” value [18] was -0.148. For the same binder, the “glycan array binding signal (z-score)” value [19] was -0.255, the “glycan array binding signal (z-score)” value [20] was -0.062 and the “glycan array binding signal (z-score)” value [21] was -0.2. For the same binder, the “glycan array binding signal (z-score)” value [22] was -0.268.
